# In PubChem BioAssay AID431 (Sanford-Burnham Center for Chemical Genomics, 2006):
# The campaign covered roughly 63,000 compounds. About 1,100 (1.7%) were called active.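 How the source made its calls: active means compounds whose percent cytotoxicity in the single-dose primary screen, scaled between solvent and toxic-drug controls, exceeds 50; inactive means the rest.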 What follows is part of a selection rich in actives, with near analogues and random picks from the rest. Entries with a potency or affinity are not part of this list.
# Test: cytotoxicity in KRAS-transformed pancreatic duct cells, primary screen, cell-based, fluorescence, HTS (AID 431);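 further: 0% = DMSO solvent wells and 100% = doxorubicin-treated wells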
# Settings: HPDE-C7K KRASV12 cells, Alamar Blue viability, 48 h; at 10 µM; active compounds read high
row,SMILES,cytotoxicity
1,O=C(CC1SCCNC1=O)Nc1cc(Cl)cc(Cl)c1 (stereo not given),-5.4% (inactive)
2,Cc1ccc(C(=O)NCCNC(=O)CN2CCCC2)cc1,-4.9% (inactive)
3,Fc1ccccc1CSc1nnnn1-c1ccc2c(c1)OCO2,2.3% (inactive)
4,COc1cccc(Oc2cn[nH]c2-c2ccc(OC)cc2O)c1,80.7% (active)
5,COC(=O)C1=C(C)n2nnnc2NC1c1ccc(Cl)cc1 (stereo not given),69.3% (active)
6,CCNC(=O)CP(=O)(c1ccccc1)c1ccccc1,1.9% (inactive)
7,CCOc1ccc2nc(NC(=O)CN3CCC(n4nnc5cc(F)ccc54)CC3)sc2c1,66.6% (active)
8,Cc1c(NC(=O)NC(=O)c2ccc(F)cc2)c(=O)n(-c2ccccc2)n1C,-11.2% (inactive)
9,CN(C)CCCN1c2ccccc2CCc2ccc(Cl)cc21,47.6% (inactive)
10,CC(=O)N1C(=O)C2(Nc3ccccc3N2)c2ccccc21,2.8% (inactive)
11,COc1cc(C2CC(=O)c3cnc(N4CCN(Cc5ccccc5)CC4)nc3C2)cc(OC)c1OC (stereo not given),50.1% (active)
12,CC1CCc2nc(NC(=O)CN3CCN(c4ccccc4)CC3)sc2C1 (stereo not given),-5.6% (inactive)
13,O=C1c2ccccc2NC(c2ccc(F)cc2)N1Cc1ccco1 (stereo not given),2.1% (inactive)
14,CCOc1ccc(-c2cc(C(=O)N3CCN(c4ccccn4)CC3)c3ccccc3n2)cc1,53% (active)
15,O=C(Nc1nc(-c2nc3ccccc3s2)cs1)c1ccco1,1.4% (inactive)
16,O=C(COc1ccccc1)Nc1nnc(-c2ccccc2)o1,-10.7% (inactive)
17,OCCN(Cc1ccccc1)Cc1ccccc1F,-13.3% (inactive)
18,COc1ccc(C2NC(=O)c3n[nH]c(C)c32)c(OC)c1 (stereo not given),2.8% (inactive)
19,O=C(Nc1ccc2oc(Cc3ccc(Cl)cc3)nc2c1)c1cccnc1,58.3% (active)
20,COc1cccc(NC(=O)NCc2cccn2C)c1,-7% (inactive)
21,Cn1cnnc1SCc1ccc(C#N)cc1,2.3% (inactive)
22,O=C(c1c(Cl)nc2sccn12)N(C(=O)c1c(Cl)nc2sccn12)c1ccc(Cl)cn1,16% (inactive)
23,O=C(CN1CCc2ccccc2C1)Nc1ccccc1N1CCCCCC1,62.4% (active)
24,O=C(Nc1nccs1)c1ccc(COc2ccccc2Br)o1,51% (active)
25,Cc1nnc(SC(=O)N2c3ccccc3Sc3ccccc32)s1,-0.5% (inactive)

row,SMILES,cytotoxicity
1,CC(=O)c1ccccc1OCCCN1CCCCC1,1.2% (inactive)
2,COc1ccc(-c2oc3ncnc(NCCCN4CCOCC4)c3c2-c2ccc(OC)cc2)cc1,107% (active)
3,COc1ccccc1NC(=O)CN1CCC(n2nnc3cc(F)ccc32)CC1,-3.1% (inactive)
4,N#CCc1nc(CSc2nc3ccccc3o2)cs1,-5.5% (inactive)
5,Cc1nnc2n1N=CC=C(C(C)(C)C)S2,-17.2% (inactive)
6,O=C(OCC(=O)N1CCN(C(=O)c2ccco2)CC1)c1cc(=O)c2ccccc2o1,-1.9% (inactive)
7,Cc1ccc(NC(=O)CN2C(=O)COc3ccc(C)cc32)nc1,5.6% (inactive)
8,CC(C)OC(=O)c1c(NC(=O)c2cccs2)sc2c1CCCC2,-3.4% (inactive)
9,CCn1c(SCC(=O)Nc2ccc(C(=O)OC)cc2)nnc1-c1cccs1,-8.2% (inactive)
10,COc1ccc2nc(NC(=O)c3cnccn3)sc2c1,4.7% (inactive)
11,O=C(COC(=O)C(O)c1ccccc1)NC12CC3CC(CC(C3)C1)C2 (stereo not given),-12.9% (inactive)
12,COc1cc2nc(N3CCN(C(=O)C4COc5ccccc5O4)CC3)nc(N)c2cc1OC (stereo not given),43.4% (inactive)
13,NC(=O)CN1C(=O)C(O)(CC(=O)c2ccccc2O)c2ccccc21 (stereo not given),-20.7% (inactive)
14,O=C(Oc1cccc2c(OC(=O)N3CCOCC3)cccc12)N1CCOCC1,6.1% (inactive)
15,COc1ccc(C(=O)NCC(=O)n2nc(C)cc2C)cc1OC,13.4% (inactive)
16,c1ccc(Nc2nc(N3CCOCC3)nc(N3CCOCC3)n2)cc1,5% (inactive)
17,Cc1cccc(N(CC(=O)NCc2ccccc2)C(=O)Cn2nnc(-c3ccc(C)o3)n2)c1,-14.9% (inactive)
18,COc1ccc(NC(=O)CNCCC2=CCCCC2)cc1,-7.1% (inactive)
19,Cn1c(=O)c(C(=O)NC2CCCCCCC2)c(O)c2ccccc21,13.6% (inactive)
20,CCNC(=O)N1C(=O)C2(OCCO2)c2ccccc21,-11.6% (inactive)
21,Clc1ccc2nc(NC3=NCN(CCN4CCOCC4)CN3)nc(-c3ccccc3)c2c1,8.5% (inactive)
22,COc1ccc(-n2c(SCCC#N)nnc2-c2cc(Cl)ccc2OC)cc1Cl,54.3% (active)
23,COc1ccc(-c2cc(C(F)(F)F)nc(SCC(=O)N3CC(C)OC(C)C3)n2)cc1OC (stereo not given),-1.3% (inactive)
24,COc1cc(C2Nc3cccc4cccc(c34)N2)ccc1OC(C)=O,50.8% (active)
25,CCN=C1SC(CC(=O)Nc2sc3c(c2C#N)CCCC3)C(=O)N1CC (stereo not given),-3.9% (inactive)

row,SMILES,cytotoxicity
1,Cc1ccc(N2CCN(c3ccc(C)cc3)C2c2ccncc2)cc1,-25.3% (inactive)
2,O=C(Nc1ccc(N2CCOCC2)c(Cl)c1)c1cccc(F)c1,31.3% (inactive)
3,Cc1c(-c2nc(N)nc(Nc3ccc(F)cc3)n2)oc2ccccc12,12% (inactive)
4,Cc1ccccc1NS(=O)(=O)c1ccc2[nH]cc(C(=O)NCCCN3CCOCC3)c(=O)c2c1,3.9% (inactive)
5,Cc1c(C(=O)Nc2ccc(C(=O)O)cc2)cnn1C,7.2% (inactive)
6,COc1ccc(CCNS(=O)(=O)c2ccc3c(c2)CCN3C(=O)C2CC2)cc1OC,-6.7% (inactive)
7,COc1ccc(-c2noc(COc3ccc(C)c(C)c3)n2)cc1OC,4.5% (inactive)
8,CCC(CC)C(=O)Nc1ccccc1NC(C)=O,-16% (inactive)
9,c1ccc(-c2nc(NCCCN3CCOCC3)c3ccccc3n2)cc1,5.9% (inactive)
10,COc1ccc(C(=O)Nc2cccc(C)c2)cc1S(=O)(=O)N1CCOCC1,15.9% (inactive)
11,O=C(COC(=O)c1cc(S(=O)(=O)N2CCOCC2)ccc1O)NCC1CCCO1 (stereo not given),55.2% (active)
12,COc1cc(CN2CCSCC2)cc(OC)c1OC,-7.4% (inactive)
13,CC(C)c1nnc(NC(=O)CCS(=O)(=O)c2nc(-c3cccs3)cc(C(F)(F)F)n2)s1,43.6% (inactive)
14,Cc1cc(C#N)c(C)n1-c1cc(C(F)(F)F)ccc1N1CCOCC1,-11.9% (inactive)
15,CCOc1ccc(S(=O)(=O)Nc2cccnc2)cc1,4.6% (inactive)
16,Oc1ccc2oc3c(c2c1/C=N/n1cnnc1)CCCC3,-21.1% (inactive)
17,Nn1c(-c2cccs2)nc2sc3c(c2c1=O)CCCC3,-1.9% (inactive)
18,CSc1nnc(-c2sc3cc(Cl)ccc3c2Cl)n1C,-20.3% (inactive)
19,CCc1nc(NCC2CCCO2)c2oc3ccccc3c2n1 (stereo not given),-29.3% (inactive)
20,CCN1CCc2c(C#N)c(N3CCCCC3)nc(NCc3ccccc3)c2C1,51.6% (active)
21,COc1ccc2nc(C)[nH]c(=O)c2c1,0.4% (inactive)
22,COc1ccc(C(=O)CSc2nnc(-c3ccco3)n2C)cc1,5.8% (inactive)
23,Cc1csc(NC(=O)CSc2nc(C)cs2)n1,6.5% (inactive)
24,CC(=O)C1=C(C)NC(SCC(=O)c2ccc(Cl)cc2Cl)=C(C#N)C1c1ccco1 (stereo not given),40.7% (inactive)
25,CCC(C)(C)NC(=O)C(c1cccn1C)N(Cc1ccccc1)C(=O)Cn1nnc2ccccc21 (stereo not given),-4.3% (inactive)

row,SMILES,cytotoxicity
1,COc1cccc(C2C=C(c3ccc(Br)s3)Nc3ncnn32)c1OC (stereo not given),-7.6% (inactive)
2,Cc1cccc(NC(=O)Nc2ccc(C#N)cc2)n1,12.8% (inactive)
3,COc1ccc(N=C2SC(CC(=O)Nc3ccc(OC)cc3OC)C(=O)N2C)cc1 (stereo not given),-10.8% (inactive)
4,CCOc1cc2c(C#N)c(N3CCOCC3)nc(N)c2c(N)n1,22.5% (inactive)
5,CSc1nnc(Cn2c(=O)sc3ccccc32)n1-c1ccccc1,13% (inactive)
6,O=C(c1ccc(S(=O)(=O)N2CCCC2)cc1)N1CCN(Cc2ccc3c(c2)OCO3)CC1,4.3% (inactive)
7,Cc1cc(CN2C(=O)c3ccccc3C2=O)no1,-13.3% (inactive)
8,COc1ccc(-c2cnc(N)nc2-c2ccc(OC)cc2O)cc1,-1.3% (inactive)
9,N#Cc1c(-c2ccco2)nc(SCc2ccc(F)cc2)[nH]c1=O,68.9% (active)
10,COC(=O)c1ccccc1NS(=O)(=O)c1ccc2c3c(cccc13)C(=O)N2,20.3% (inactive)
11,COc1cccc(CNC(=O)C2CCN(Cc3cnn(-c4ccccc4)c3-n3cccc3)CC2)c1,5.5% (inactive)
12,CCOc1ccc(-c2nc(N)ncc2-c2ccccc2)c(O)c1,8.3% (inactive)
13,CC(=O)C1=C(C)NC(C)=C(C(C)=O)C1c1ccc(-c2ccccc2Cl)o1,-13% (inactive)
14,CCOC(=O)C1CCCN(Cc2cc(OC)c(O)c(OC)c2)C1 (stereo not given),-5.4% (inactive)
15,CCOc1ccccc1CN(Cc1ccco1)S(=O)(=O)c1ccc(-n2cnnn2)c(OC)c1,53.2% (active)
16,Cc1ccc(S(=O)(=O)c2c(C)nn(C(C)(C)C)c2OC(=O)c2ccco2)cc1,5.7% (inactive)
17,O=C(Nc1ccc(-c2noc(CCc3ccccc3)n2)cc1)c1cccnc1,47% (inactive)
18,Cc1ccc(Cl)cc1N1CCN(C(=O)c2cn(C)c(=O)c3c2c2ccccc2n3C)CC1,110% (active)
19,COc1ccccc1N(CN1C(=O)c2ccccc2C1=O)C(=O)c1cccnc1,-10% (inactive)
20,CCOCCSC1=C(C#N)C(c2cccs2)C(C(C)=O)=C(C)N1 (stereo not given),4.7% (inactive)
21,CCOC(=O)c1c2n(c3ccc(O)cc13)CCCCC2,2.9% (inactive)
22,COCc1cc(=O)[nH]c(Nc2nc(C)c3ccc(C)cc3n2)n1,2.4% (inactive)
23,COc1ccccc1N1CCN(C(=O)CCCCn2c(=O)[nH]c3ccsc3c2=O)CC1,1.8% (inactive)
24,CCOC(=O)c1[nH]c2ccc(F)cc2c1N=C(C)N(CC)CC,-17.4% (inactive)
25,CCOC(=O)C1C(c2cccc(Cl)c2Cl)NC(=O)NC1(O)C(F)(F)F (stereo not given),10.1% (inactive)
